Consider six molecules from PubChem BioAssay (NCATS).

Inconclusive results are not listed. Activity calls are given as the source filed them. Unless noted, calls follow the shape of the full dose curve.

A short description of experiment [1]: qHTS assay for small molecule antagonists of peroxisome proliferator-activated receptor delta signaling (AID 588535; active = well fitted inhibition curve with a large enough effect in the signal ratio, with a control signal flat, not every such curve was filed as active; the % refers to the signal ratio;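 as to max response: cells co-treated with a PPAR-delta agonist as stimulator during compound exposure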). The conditions noted are these: HEK293T PPARd-UAS-bla, beta-lactamase FRET ratio, 18 h; 460 nm channel. The method, boiled down: (§1)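 Antagonist-mode qHTS using GeneBLAzer PPAR-delta-UAS-bla HEK293T cells; compound exposure 18 hrs at 37 C over a titration. Ratiometric CCF4 fluorescence at 460/530 nm; concentration-response points fitted to the Hill equation.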

The target of experiment [2] is Peroxisome proliferator-activated receptor delta (Homo sapiens) (UniProt Q03181). Described as above. The method, boiled down:
as §1

The target in experiment [3] is Vitamin D3 receptor (Homo sapiens) (UniProt P11473). Kind of experiment: qHTS assay for small molecule agonists of vitamin D receptor signaling (AID 588543).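 Also: 0% = DMSO basal and 100% = reference agonist control.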 The method, boiled down:
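GeneBLAzer VDR-UAS-bla HEK293T cells in 2% charcoal-stripped FBS medium were dosed with compound titrations for 16 h at 37 °C; CCF4 β-lactamase readout (405 nm ex, 460/530 nm em). EC50 and efficacy from Hill fits, normalized to 50 nM calcitriol (100%) and DMSO (0%).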
(qHTS replaces the single test concentration by a dilution series.)

Experiment [4] is described as follows: qHTS assay for small molecule agonists of retinoid X receptor alpha signaling (AID 588544).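 As to activation: 0% = DMSO basal wells and 100% = reference agonist.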 The conditions noted are these: HEK293T RXRa-UAS-bla, beta-lactamase reporter, 18 h; 530 nm emission.
The target of experiment [5] is Retinoic acid receptor RXR-alpha (Homo sapiens) (UniProt P19793). Described as above.
Retinoic acid receptor RXR-alpha (Homo sapiens), sequence (P19793 whole entry, looked up): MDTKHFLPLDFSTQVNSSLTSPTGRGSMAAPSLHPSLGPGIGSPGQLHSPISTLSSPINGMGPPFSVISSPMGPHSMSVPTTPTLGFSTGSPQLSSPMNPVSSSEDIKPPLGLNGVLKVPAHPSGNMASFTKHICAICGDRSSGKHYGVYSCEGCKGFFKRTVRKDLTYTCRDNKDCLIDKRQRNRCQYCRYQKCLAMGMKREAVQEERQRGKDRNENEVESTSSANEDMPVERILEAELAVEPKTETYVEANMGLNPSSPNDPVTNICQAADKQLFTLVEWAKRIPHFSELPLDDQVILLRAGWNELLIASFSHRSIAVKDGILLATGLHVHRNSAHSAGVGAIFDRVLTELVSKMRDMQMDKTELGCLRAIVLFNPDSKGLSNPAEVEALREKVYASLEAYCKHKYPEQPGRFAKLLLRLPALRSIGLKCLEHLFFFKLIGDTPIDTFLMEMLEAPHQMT
Experiment [6] concerns the target Thyroid hormone receptor beta (Homo sapiens) (UniProt P10828). Briefly: qHTS assay for small molecule agonists of thyroid hormone receptor beta signaling (AID 588545).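 Also: 0% = DMSO only and 100% = 10 nM T3.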 The method, boiled down: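 Stimulation of a TR-driven beta-lactamase reporter was quantified in GripTite HEK 293 cells. Compound series ran for 18 hrs; curves were normalized to T3 and DMSO controls and fitted to yield EC50.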

Experiment [7] in a line: qHTS assay for small molecule antagonists of retinoid X receptor alpha signaling (AID 588546; active = well fitted inhibition curve with a large enough effect in the signal ratio, with a control signal flat, not every such curve was filed as active; the % refers to the signal ratio;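 also: cells stimulated with 9-cis-retinoic acid as agonist; % is scaled to controls: 0 for no effect and ±100 for the full control effect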). The settings on record: HEK293T RXRa-UAS-bla, beta-lactamase ratio, antagonist mode; measured here: W530 green channel, cytotoxicity proxy. The method, boiled down:
(§2)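 Beta-lactamase reporter inhibition, read as CCF4 fluorescence ratio (ex 405, em 460/530 nm) after 2 h at RT. HEK293T UAS-bla cells, 2500/well, were stimulated with 9-cis-RA at 500 or 100 nM final alongside test compound for 18 h at 37 C.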

Experiment [8] in a line: qHTS assay for small molecule activators of the p53 signaling pathway (AID 651743; active = well fitted activation curve with a large enough effect in the signal ratio, not every such curve was filed as active; the % refers to the signal ratio; also: series mostly up to about 92 µM; % of control where 0% means no effect). The conditions noted are these: HCT-116 p53RE-bla, beta-lactamase FRET ratio, 16 h; activation: stronger effect = higher value. The method, boiled down:
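A beta-lactamase reporter under p53 response element control, stably carried by HCT-116 cells, reported pathway activation. Test compounds were applied for 16 hours at 37 C, and fluorescence was measured 2 hours after adding the B/G FRET substrate.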

Experiment [9] is described as follows: qHTS assay for small molecule activators of the nuclear factor-kappa B (NF-kB) signaling pathway (AID 651749; active = well fitted activation curve with a large enough effect in the signal ratio; the % refers to the signal ratio; also: series mostly up to about 77 µM; % of control where 0% means no effect). The conditions noted are these: NF-kB-bla ME-180 cells, beta-lactamase FRET ratio, 16 h; activation: stronger effect = higher value. The method, boiled down: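 FRET-based beta-lactamase detection in ME-180 cells reports NF-kB response-element-driven transcription following overnight (16 hr) compound treatment.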

The target of experiment [10] is Peroxisome proliferator-activated receptor alpha (Homo sapiens) (UniProt Q07869). Briefly: qHTS assay for small molecule agonists of the peroxisome proliferator-activated receptor alpha (PPARalpha) signaling pathway (AID 651778; active = well fitted curve in the direction sought with a large enough effect; an effect the other way counts as inactive or inconclusive; also: % of control where 0% means no effect). The conditions noted are these: PathHunter PPARalpha complementation, chemiluminescence, 6 h; max response: stronger effect = higher value. The method, boiled down: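 Chemiluminescence from complemented enzyme reported PPARalpha activation in cells after 6 hr of compound treatment at 37 C. The detection reagent was incubated for 60 min at room temperature, and compounds were scored as agonists.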
Peroxisome proliferator-activated receptor alpha (Homo sapiens), sequence (Q07869 whole entry, looked up): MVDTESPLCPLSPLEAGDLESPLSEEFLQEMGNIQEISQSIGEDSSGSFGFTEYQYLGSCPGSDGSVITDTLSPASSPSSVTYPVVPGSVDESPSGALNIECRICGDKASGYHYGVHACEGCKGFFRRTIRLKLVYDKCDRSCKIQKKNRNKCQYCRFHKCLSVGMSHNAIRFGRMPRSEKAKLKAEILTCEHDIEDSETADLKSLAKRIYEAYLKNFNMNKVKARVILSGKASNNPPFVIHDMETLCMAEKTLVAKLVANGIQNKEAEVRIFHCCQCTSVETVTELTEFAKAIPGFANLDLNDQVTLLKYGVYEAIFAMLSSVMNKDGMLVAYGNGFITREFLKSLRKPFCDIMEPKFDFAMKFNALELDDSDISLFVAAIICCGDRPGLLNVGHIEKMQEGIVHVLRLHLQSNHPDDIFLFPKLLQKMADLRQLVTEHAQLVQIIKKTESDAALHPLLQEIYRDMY

Experiment [11] can be described thus: qHTS assay for small molecule agonists of the antioxidant response element (ARE) signaling pathway measured by Nrf2-dependant transcriptional activity (AID 720636; active = well fitted curve in the direction sought with a large enough effect in the repeat runs; an effect the other way counts as inactive or inconclusive; also: potency is read from the fitted curve at half-maximal effect;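 as to activation: HepG2 cells with an ARE-driven luciferase reporter; % of control where 0% means no effect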). The method, boiled down: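 First, ARE-luc HepG2 cells attached for 6 hr at 37 C in 1% dialyzed FBS medium. Next, compound or DMSO was added and incubated 16 hr. Finally, ONE-Glo reagent was added and luminescence measured after 30 min.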

Experiment [12] is described as follows: qHTS assay for small molecule agonists of the antioxidant response element (ARE) signaling pathway measured by Nrf2-dependant transcriptional activity - cell viability counter screen (AID 720653; active = well fitted curve in the direction sought with a large enough effect in the repeat runs; an effect the other way counts as inactive or inconclusive; also: % is scaled to controls: 0 for no effect and ±100 for the full control effect). The conditions noted are these: ARE-bla HepG2 viability, CellTiter-Glo ATP luminescence, 16 h; max response: stronger effect = lower value. The method, boiled down: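 Cytotoxicity counter screen: intracellular ATP quantified by CellTiter-Glo luminescence in the same ARE-bla HepG2 plates, after 16 h compound exposure and a 2 h beta-lactamase substrate step.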

Experiment [13] can be described thus: qHTS assay for cell viability of the p53RE-bla HCT-116 cell line (AID 743292; active = well fitted curve in the direction sought with a large enough effect; an effect the other way counts as inactive or inconclusive; also: % is scaled to controls: 0 for no effect and ±100 for the full control effect; nearly all actives have a fitted effect of over 55% in size). The method, boiled down: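 Quantitative high-throughput format: compounds in DMSO were pinned onto p53RE-bla HCT-116 cells (4,000/well) and incubated 16 h at 37 C. Total intracellular ATP, read by CellTiter-Glo luminescence, reflects viable cell number.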
Experiment [14] concerns the target Nuclear receptor subfamily 1 group I member 2 (Rattus norvegicus) (UniProt Q9R1A7). Kind of experiment: qHTS assay for small molecule activators of the rat pregnane X receptor (rPXR) signaling pathway (AID 651751; call rule not given here; also: 0% is about no effect). The conditions noted are these: rPXR reporter cells, luciferase (One-Glo), 24 h.
The nature of experiment [15]: qHTS assay for small molecule activators of the human pregnane X receptor (PXR) signaling pathway (AID 720659; call rule not given here; also: 0% is about no effect).
In experiment [16] the target is Vitamin D3 receptor (Homo sapiens) (UniProt P11473). Briefly: qHTS assay for small molecule antagonists of vitamin D receptor signaling (AID 588541).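 Also: receptor activated by calcitriol during compound treatment; series mostly up to about 77 µM; % is scaled to controls: 0 for no effect and ±100 for the full control effect.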 The method, boiled down: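 Antagonist-mode beta-lactamase reporter assay: HEK293T VDR-UAS-bla cells were exposed to titrated compound alongside 1-alpha,25-dihydroxyvitamin D3 at 3 nM final for 16 h. Values were normalized to the 50 nM agonist control and DMSO basal, with IC50 and efficacy from Hill equation fits.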
Vitamin D3 receptor (Homo sapiens), sequence (P11473 whole entry, looked up): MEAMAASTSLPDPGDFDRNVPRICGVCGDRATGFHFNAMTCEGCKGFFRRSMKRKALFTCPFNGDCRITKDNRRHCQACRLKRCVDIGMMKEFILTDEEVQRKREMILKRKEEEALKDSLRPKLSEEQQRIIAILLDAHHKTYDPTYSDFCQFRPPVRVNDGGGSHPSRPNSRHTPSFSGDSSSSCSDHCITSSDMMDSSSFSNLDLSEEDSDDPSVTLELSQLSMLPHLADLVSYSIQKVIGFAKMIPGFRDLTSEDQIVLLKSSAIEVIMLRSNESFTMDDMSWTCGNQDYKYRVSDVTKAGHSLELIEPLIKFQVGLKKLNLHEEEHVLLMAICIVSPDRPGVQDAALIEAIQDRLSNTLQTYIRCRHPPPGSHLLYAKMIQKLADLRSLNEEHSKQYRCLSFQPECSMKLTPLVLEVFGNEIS

In experiment [17] the target is Retinoic acid receptor RXR-alpha (Homo sapiens) (UniProt P19793). Briefly: qHTS assay for small molecule antagonists of retinoid X receptor alpha signaling (AID 588546).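 Also: cells stimulated with 9-cis-retinoic acid as agonist; % is scaled to controls: 0 for no effect and ±100 for the full control effect.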 The conditions noted are these: HEK293T RXRa-UAS-bla, beta-lactamase ratio, antagonist mode. The method, boiled down:
as §2

Experiment [18] is described as follows: qHTS assay for environmental chemicals that activate the Aryl hydrocarbon Receptor (AhR) signaling pathway (AID 651777; active = well fitted curve in the direction sought with a large enough effect; an effect the other way counts as inactive or inconclusive; also: nearly all actives have a fitted effect of over 15% in size; also: potency is read from the fitted curve at half-maximal effect; as to activation: % of control where 0% means no effect). The conditions noted are these: 1A2-DRE human hepatoma cells, luciferase, 24 h; activation: stronger effect = higher value. The method, boiled down:
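AhR activation is scored as a rise in luciferase from a stable DRE–CYP1A2 promoter construct in human hepatoma cells. Treatment lasts 24 hr at 37 C; detection uses One-Glo after 30 min at room temperature.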

Experiment [19] is described as follows: qHTS assay for cell viability of HEK293 cells (AID 743288; active = well fitted curve in the direction sought with a large enough effect; an effect the other way counts as inactive or inconclusive; also: % is scaled to controls: 0 for no effect and ±100 for the full control effect; nearly all actives have a fitted effect of over 50% in size). The settings on record: ATP luminescence (CellTiter-Glo), 18 h; max response: stronger effect = lower value. The method, boiled down:
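After 18 h compound exposure at 37 C, parental HEK293 cells (2,000/well) are lysed with CellTiter-Glo and luminescence is read following 30 min at room temperature.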

In experiment [20] the target is Peroxisome proliferator-activated receptor gamma (Homo sapiens) (UniProt P37231). Briefly: qHTS assay for small molecule agonists of peroxisome proliferator-activated receptor gamma signaling (AID 588536; active = well fitted curve in the direction sought with a large enough effect in the signal ratio, with a control signal flat, not every such curve was filed as active; the % refers to the signal ratio;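 also: 0% = DMSO basal wells and 100% = rosiglitazone at 2 µM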). The method, boiled down: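 This is an agonist-mode beta-lactamase reporter assay in HEK293 PPAR-gamma-UAS-bla cells with 1% charcoal/dextran FBS. Compound titrations ran 16 h at 37 C before CCF4 detection. EC50 and efficacy are Hill fits scaled to 2 uM rosiglitazone (100%) and DMSO basal.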
Peroxisome proliferator-activated receptor gamma (Homo sapiens), sequence (P37231 whole entry, looked up): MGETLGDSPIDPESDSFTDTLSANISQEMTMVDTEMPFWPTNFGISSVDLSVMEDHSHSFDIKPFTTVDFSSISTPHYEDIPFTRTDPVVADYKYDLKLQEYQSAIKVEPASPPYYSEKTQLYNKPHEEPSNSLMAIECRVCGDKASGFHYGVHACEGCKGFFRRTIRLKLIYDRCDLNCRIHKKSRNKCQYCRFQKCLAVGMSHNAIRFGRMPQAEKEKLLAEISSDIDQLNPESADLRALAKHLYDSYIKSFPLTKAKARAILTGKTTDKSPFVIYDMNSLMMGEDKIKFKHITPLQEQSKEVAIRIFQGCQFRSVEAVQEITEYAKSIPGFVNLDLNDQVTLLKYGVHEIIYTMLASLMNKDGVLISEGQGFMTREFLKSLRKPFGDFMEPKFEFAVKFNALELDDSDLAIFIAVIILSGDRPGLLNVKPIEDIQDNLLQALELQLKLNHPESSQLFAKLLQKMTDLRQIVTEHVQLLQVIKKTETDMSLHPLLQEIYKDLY

Peroxisome proliferator-activated receptor delta (Homo sapiens), sequence (Q03181 whole entry, looked up): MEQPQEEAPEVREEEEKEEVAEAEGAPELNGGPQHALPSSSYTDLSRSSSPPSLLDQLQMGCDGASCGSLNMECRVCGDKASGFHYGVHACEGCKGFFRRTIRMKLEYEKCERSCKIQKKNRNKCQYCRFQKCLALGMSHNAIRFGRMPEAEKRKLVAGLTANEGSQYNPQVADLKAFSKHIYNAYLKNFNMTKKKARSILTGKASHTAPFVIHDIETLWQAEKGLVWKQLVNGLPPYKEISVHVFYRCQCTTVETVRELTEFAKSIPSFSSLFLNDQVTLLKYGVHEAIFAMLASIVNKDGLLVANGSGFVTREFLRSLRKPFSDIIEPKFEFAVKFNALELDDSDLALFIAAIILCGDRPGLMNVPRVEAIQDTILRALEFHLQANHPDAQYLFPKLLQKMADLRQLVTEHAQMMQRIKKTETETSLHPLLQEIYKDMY
Nuclear receptor subfamily 1 group I member 2 (Rattus norvegicus), sequence (Q9R1A7 whole entry, looked up): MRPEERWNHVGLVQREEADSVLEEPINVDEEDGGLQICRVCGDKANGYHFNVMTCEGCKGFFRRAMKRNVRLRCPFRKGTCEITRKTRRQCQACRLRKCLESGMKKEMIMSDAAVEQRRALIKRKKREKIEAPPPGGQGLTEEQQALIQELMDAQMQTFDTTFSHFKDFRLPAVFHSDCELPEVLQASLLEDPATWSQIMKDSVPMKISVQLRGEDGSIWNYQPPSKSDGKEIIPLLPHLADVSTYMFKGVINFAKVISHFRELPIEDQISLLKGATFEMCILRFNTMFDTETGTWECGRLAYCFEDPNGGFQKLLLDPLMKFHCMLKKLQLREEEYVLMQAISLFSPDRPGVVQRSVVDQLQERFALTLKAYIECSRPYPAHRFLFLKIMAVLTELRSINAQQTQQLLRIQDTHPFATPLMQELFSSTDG
Thyroid hormone receptor beta (Homo sapiens), sequence (P10828 whole entry, looked up): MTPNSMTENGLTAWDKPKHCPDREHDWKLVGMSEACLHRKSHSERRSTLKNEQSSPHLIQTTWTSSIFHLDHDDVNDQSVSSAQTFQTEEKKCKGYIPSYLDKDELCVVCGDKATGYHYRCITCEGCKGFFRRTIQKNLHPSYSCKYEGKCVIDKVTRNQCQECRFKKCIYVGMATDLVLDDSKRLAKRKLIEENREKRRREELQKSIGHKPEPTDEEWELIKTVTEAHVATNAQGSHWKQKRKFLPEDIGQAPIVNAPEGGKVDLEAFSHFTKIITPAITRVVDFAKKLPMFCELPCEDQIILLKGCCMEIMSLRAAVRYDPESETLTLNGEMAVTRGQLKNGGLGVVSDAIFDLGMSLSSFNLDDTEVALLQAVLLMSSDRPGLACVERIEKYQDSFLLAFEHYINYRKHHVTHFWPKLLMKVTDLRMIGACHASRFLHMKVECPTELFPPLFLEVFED

In the case of `O=C(O)C(Oc1ccc(Cl)cc1)Oc1ccc(Cl)cc1`, the max response was -2.46% in experiment [1]; 4.78% in experiment [4]; -7.28% in experiment [7]; 4.93% (inactive) in experiment [10]; -5.82% (inactive) in experiment [12]; -9.92% (inactive) in [14]. Moreover, the Potency entry in experiment [2], in experiment [5], in [6], in experiment [11] and in [13] was “inactive” each time. Moreover, the outcome in experiment [3] and in experiment [15] was inactive. Moreover, the values for the activation in experiment [8] and in experiment [9] were 2.64% (inactive) and 0.776% (inactive), respectively.
In the case of `Cc1ccc(N=Nc2c(O)ccc3ccccc23)c([N+](=O)[O-])c1`, the max response is 39.9% in [1]; -14.3% in experiment [4]; -4.75% in experiment [7]; -0.783% (inactive) in [17]; 0.597% (inactive) in experiment [10]; -11.8% (inactive) in [12]. Besides, the max response in experiment [19] is -2.16% (inactive); in experiment [14], 5.08% (inactive). In addition, the Potency entry in experiment [2], in experiment [16], in experiment [5], in experiment [6] and in experiment [13] was “inactive” in each case. Moreover, the result in experiment [3] was inactive. Also, the activation is -4.13% (inactive) in [8] and -0.237% (inactive) in experiment [9]. In addition, the Potency in [18] is 17.8 µM (active).
In the case of `Oc1ccc2ccccc2c1N=Nc1ccccc1`, the molecule was classed as inactive in experiment [20]. The Potency entry in [6] and in [13] was “inactive” in each case. Also, the max response in [7] is -13.8%; in experiment [17] it was -15.2% (inactive); in experiment [10] it was 0.672% (inactive); in experiment [12], -25.3% (inactive); in experiment [19], -20.8% (inactive); in experiment [14] it was 5.24% (inactive). The activation in [9] is 0.732% (inactive). For the same molecule, the Potency in experiment [11] is 9.69 µM (active).
In the case of `BrC1CCC(Br)C(Br)CCC(Br)C(Br)CCC1Br` (stereo not given), the max response was 11.4% in [1]; 0.976% in experiment [4]; -2.96% in experiment [7]; -24.4% (inactive) in [17]; -0.0514% (inactive) in [10]; 0.219% (inactive) in [12]. In addition, the max response in [19] is -7.59% (inactive); in experiment [14], 0.315% (inactive). Also, the Potency result in experiment [2], in experiment [16], in [5] and in [6] was “inactive” in each case. The result in [20], in experiment [3] and in experiment [15] was inactive. The activation in experiment [8] was -4.94% (inactive); in experiment [9], 1.45% (inactive); in [18], 1.8% (inactive).
As to `CC(C)=CCC/C(C)=C\CO`, the max response in [1] was 2.44%; in experiment [4] it was -16.1%; in experiment [7], -11.3%; in [17], -2.37% (inactive); in experiment [12], -3.82% (inactive); in experiment [14] it was 2.57% (inactive). Moreover, the Potency entry in experiment [2], in experiment [16], in [5], in experiment [6], in experiment [11] and in experiment [13] was “inactive” in each case. For the same molecule, the molecule was classed as inactive in experiment [20] and in [3]. For the same molecule, the activation was 1.13% (inactive) in experiment [8] and -1.2% (inactive) in experiment [9].
For `O=C(Cl)c1ccc(C(=O)Cl)cc1`, the max response is -9.41% in experiment [1]; -3.06% in experiment [4]; -14.3% in [7]; 2.6% (inactive) in experiment [17]; -0.543% (inactive) in experiment [10]; -8.12% (inactive) in experiment [12]. Besides, the max response is -8.26% (inactive) in experiment [19] and -1.54% (inactive) in experiment [14]. The Potency entry in experiment [2], in experiment [16], in experiment [5], in experiment [6], in experiment [11] and in experiment [13] was “inactive” throughout. In addition, the molecule was classed as inactive in [3] and in [15]. For the same molecule, the activation in experiment [8] is -0.615% (inactive); in experiment [18] it was -0.806% (inactive).
